Assay outcomes (PubChem BioAssay)
Shown are actives, neighbours in structure and some others; about 12% of the full set was active somewhere.
JMJD2A Tudor inh = JMJD2A Tudor domain (human) inhibition; O75164; AlphaScreen JMJD2A-Tudor / H3K4me3 peptide binding; Potency, µM (series often up to 114 µM), for inactives: at the highest dose activity change, negative = inhibition, most hits filed as inhibitors; 390,000 compounds, 4.4% hits; AID 504339; further: on the % scale 0 is the no-effect control and ±100 the full control effect; nearly all actives have a fitted effect of over 50% in size
HP1b chromo inh = inhibitors of HP1-beta chromodomain binding to methylated histone tails. P83916. AlphaScreen HP1-beta / biotin-H3K9me3 peptide binding. Potency, µM (series often up to 114 µM), inactives show at the highest dose activity change, negative = inhibition, most hits filed as inhibitors. 390,000 compounds, 0.56% hits. AID 540317; further: nearly all actives have a fitted effect of over 70% in size
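AlphaScreen: HP1-beta (50 nM) preformed 30 min with biotin-H3(1-18)K9me3 peptide (50 nM) in PBS pH 7.4, 0.01% Tween-20. Compound added for 30 min at RT, then streptavidin donor/nickel chelate acceptor beads (10 ug/mL) for 30 min.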
G9a inh = G9a (human) methyltransferase inhibition | G9a H3K9 monomethylation, AlphaScreen, 2 h | Potency, µM (doses to about 102 µM), inactives show at the top dose activity, negative = inhibition, hits mostly inhibitors | 350,000 compounds, 8.8% hits; further: on the % scale 0 is the no-effect control and ±100 the full control effect; nearly all actives have a fitted effect of over 75% in size
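Step 1: enzyme (final 20 nM) with compound, 15 min RT. Step 2: substrate peptide 500 nM and SAM 20 uM, 2 h RT. Step 3: anti-H3K9me1 antibody and AlphaScreen beads, 10 min, then plate read.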
Sfp PPTase inh = Sfp phosphopantetheinyl transferase inhibition. Biochemical Sfp PPTase activity, qHTS. Potency, µM, for inactives: largest response in the series, negative = inhibition, most hits filed as inhibitors. 310,000 compounds, 3.5% hits. AID 1490;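 further: the enzyme is Sfp with the accession as filed and its product quenches rhodamine fluorescence; 0% = enzyme reaction without inhibitor and -100% = no enzyme wells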
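Buffer: 50 mM Hepes-Na pH 7.6, 10 mM MgCl2, 0.01% Nonidet P-40, 0.01% BSA. Enzyme 15 nM, pre-exposed to compound 15 min; substrates then added and fluorescence change tracked over 30 min.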
L3MBTL1 block = L3MBTL1 (human) inhibition | Potency, µM (highest dose often 57.1 µM), without a hit: at the highest dose activity, negative = inhibition, actives largely listed as inhibitors | AlphaScreen L3MBTL1–H3K9me1 peptide binding | 230,000 compounds, 0.66% hits | Q9Y468; further: on the % scale 0 is the no-effect control and ±100 the full control effect; nearly all actives have a fitted effect of over 60% in size
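Read-out is AlphaScreen signal from streptavidin donor and nickel chelate acceptor beads (10 ug/mL final each) bridging L3MBTL1 (50 nM) and biotinylated K9-monomethylated H3(1-15) peptide (75 nM), after 30 min compound exposure at room temperature.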
BAZ2B block = BAZ2B (human) inhibition; Q9UIF8; AlphaScreen BAZ2B-H3K14Ac peptide displacement; Potency, µM (highest dose often 114 µM), without a hit: at the highest dose activity change, negative = inhibition, hits mostly inhibitors; 360,000 compounds, 4.4% hits; AID 504333; further: on the % scale 0 is the no-effect control and ±100 the full control effect; nearly all actives have a fitted effect of over 60% in size
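Multi-concentration screen (max 110 uM) measuring displacement of acetylated histone H3 peptide from BAZ2B by AlphaScreen, using 50 nM protein, 50 nM peptide and 10 ug/mL streptavidin donor plus Ni-chelate acceptor beads.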
Active calls of the source: *; ? = inconclusive; . = no result given; [ ] = dose if it differs, or a comment. The call rests on the fitted dose curve; in most records, active means well fitted curve in the direction sought with a large enough effect; inconclusive means small, poorly fitted or top-dose-only effect, or another doubt; inactive means no such curve, though single readings can be large; an effect the other way counts as inactive or inconclusive. Potency means the concentration at half of the fitted maximal effect.

SMILES	JMJD2A Tudor inh	HP1b chromo inh	G9a inh	Sfp PPTase inh	L3MBTL1 block	BAZ2B block
CCN(CC)CCN1C(=O)C(=O)/C(=C(/O)c2c(C)[nH]c(C(=O)OC)c2C)C1c1cccnc1 (configuration not stated)	-14%	18%	?	-15%	-8%	17%
Cc1ccc(CN(C(=O)COc2ccc(Cl)cc2Cl)C2CCS(=O)(=O)C2)o1 (configuration not stated)	?	-8%	-27%[59 µM]	.	.	-15%
Cn1nc2c(c1C(=O)N1CCCC(C(=O)c3cc(F)ccc3F)C1)CCCC2 (configuration not stated)	-2%	31%	-2%	1%	1%	-20%
COc1ccc2ccccc2c1C1CC(=O)N2CN(C)CSC2=C1C#N (configuration not stated)	28µM*	?	1.6µM*	7.9µM*	-1%	?
CCOC(=O)c1cccc(NC(=O)CN2CCN(c3ccc(OC)cc3)CC2)c1	?	-24%	56µM*	-3%	-1%	?
Cc1c(Cl)cccc1NC(=S)NC(=O)c1cncc(Br)c1	-9%	-22%	.	.	.	.
Cc1cccc(NC(=O)CSc2nc(-c3cccs3)cc(C(F)(F)F)c2C#N)c1C	2%	53%	30%[59 µM]	.	.	14%
COc1cc(NC(=O)c2nccnc2C(=O)O)cc(OC)c1	40µM*	16%	22µM*	-6%	-7%	?
Cc1cn([C@H]2C[C@H](N=[N+]=[N-])[C@H](CO)O2)c(=O)[nH]c1=O	.	.	38%[59 µM]	20%	.	.
N#Cc1nc(-c2cccs2)oc1N1CCN(c2ccccc2)CC1	?	-20%	8.9µM*	15%	-10%	?
Cc1ccc(C2=NN(C(=O)CSc3nnnn3C)C(c3ccco3)C2)cc1 (configuration not stated)	-17%	18%	0.89µM*	.	-3%	-8%
Cc1nnc2sc(-c3ccc(-c4ccc(Cl)c(C(F)(F)F)c4)o3)nn12	?	14%	50µM*	-6%	-5%	9%
Nc1ccc(/C=C/c2ccc(N)cc2S(=O)(=O)O)c(S(=O)(=O)O)c1	.	.	?	-20%	.	.
O=C1CCCC(O)=C1N=Nc1c(Cl)cc(Cl)cc1Cl	?	10%	8.9µM*	-14%	-14%	50µM*
CC1=C(C(=O)OC(C)C)C(c2cccs2)N2C(=O)C(C)SC2=N1 (configuration not stated)	79µM*	15%	2%	15%	1%	2%
CCOc1ccccc1NC(=O)c1csc(C)c1C	48%	91%	35µM*	4%	.	20%
COc1ccccc1Nc1nc(-c2ccc3c(c2)NC(=O)CO3)cs1	-21%	33%	?	-13%	-20%	-30%
OC(COCc1ccccc1F)CN1CCCCC1 (configuration not stated)	-6%	18%	.	.	.	.
CCOC(=O)c1c(C)[nH]c(C(=O)CSc2nnc(Nc3ccccc3F)s2)c1C	-24%	18%	18µM*	?	-9%	-37%
CNC(=O)Cn1c(=O)c2cccn2c2ccc(F)cc21	-13%	29%	-16%[59 µM]	.	.	-8%
Cc1ccc(-n2c(N)c(C(=O)N3CCOCC3)sc2=S)cc1	?	-15%	?	-90%	-3%	-5%
NC(=O)c1c(N)sc2c1CCCCC2	?	18µM*	8.9µM*	22µM*	-14%	5%
Nc1cc(Cc2ccccc2)ccc1O	3.2µM*	45µM*	.	.	.	.
C/C(=N/NC(=O)c1ccc(C)s1)c1cccnc1	35µM*	24%	?	-23%	.	-29%
O=C(NC(=S)Nc1cccnc1)c1ccccc1	11%	3%	79µM*	79µM*	.	4%
SMILES	JMJD2A Tudor inh	HP1b chromo inh	G9a inh	Sfp PPTase inh	L3MBTL1 block	BAZ2B block
CCCNC(=O)c1ccc2c(c1)S(=O)(=O)c1ccccc1C2=O	-14%	13%	.	3%	.	-11%
COc1ccc(CNC(=O)Cn2c(=O)nc(-c3ccccc3F)c3cc(Cl)ccc32)cc1OC	-14%	5%	-20%[59 µM]	.	.	-19%
COc1cc(NC(=O)CCc2nc3cccnc3n2Cc2cccs2)cc(OC)c1OC	-21%	19%	-19%[59 µM]	.	.	?
CCC(C)NC(=O)CN1C(=O)NC2NC(=O)NC21 (configuration not stated)	-4%[11.4 µM]	6%	1%	9%	.	-17%
O=C(CSc1nnc2scc(-c3ccccc3)n12)Nc1nsc(-c2ccccc2)n1	?	20%	?	32µM*	2%	56µM*
CCN(CC)c1ccc(/C=N/N2CCN(Cc3ccccc3Cl)CC2)c(O)c1	32µM*	?	11µM*	-1%	-18%	10µM*
Cc1ccc(S(=O)(=O)N2CCN(c3nc(-c4cccs4)nc(C)c3C)CC2)cc1	-14%	3%	.	.	.	.
CCN(CC)c1cc(C)c2ccccc2n1	?	36%	1.1µM*	0%	6%	-1%
Cc1cccc(C(=O)NC(=S)NNC(=O)c2cccs2)c1	25µM*	?	7.1µM*	1%	-3%	11%
Cc1ccc2cc(NC(=O)c3ccc(C(C)(C)C)cc3)ccc2n1	-24%	25%	17%	79µM*	.	-18%
COc1ccc(-c2ccc(CCC(=O)O)n2CC(C)C)cc1	-26%	20%	?	?	.	?
CCN1C(=O)[C@H]2[C@H]3[C@H](O)[C@H](O)C/C(=N/O[C@@H]4O[C@@H](COC(C)=O)[C@@H](OC(C)=O)[C@@H](OC(C)=O)[C@H]4OC(C)=O)[C@@H]3CC[C@@H]2C1=O	.	.	.	1%	.	.
N#Cc1nc(Nc2cc(F)cc(F)c2)c2ncn(C3CCCC3)c2n1	-3%	.	.	.	.	.
COc1ccc(N2CCN(C(=O)c3ccc4c(c3)CC(c3ccccc3)OC4=O)CC2)cc1 (configuration not stated)	?	-13%	10µM*	.	-7%	40µM*
CCN(CC)CCOc1ccc(/C(=C(/Cl)c2ccccc2)c2ccccc2)cc1	56µM*	?	.	?	-15%	?
O=C(OCC(=O)N1N=C(c2ccc(Cl)cc2)CC1c1ccco1)c1ccccc1O (configuration not stated)	-20%	56%	18µM*	?	.	-2%
COc1ccc(-c2nc3c4cnn(-c5ccccc5F)c4ncn3n2)cc1	-8%	28%	-5%[59 µM]	.	.	-3%
O=C1CC(Sc2cccs2)C(=O)N1c1ccccc1 (configuration not stated)	1%	34%	.	-29%	6%	-1%
Cc1ccc(-c2nc3n(n2)C(c2ccccc2Cl)C=C(c2ccc(Cl)cc2)N3)cc1 (configuration not stated)	-29%	17%	-21%[59 µM]	.	.	-35%
COc1ccc(CCNC(=O)CNCCc2ccc(F)cc2)cc1	22µM*	-19%	-18%	-19%	.	79µM*
CC(=O)c1cccc(NC(=O)CC(c2ccc(C)cc2)N2Cc3ccccc3C2=O)c1 (configuration not stated)	-18%	2%	-29%[59 µM]	.	.	-38%
CC(C)CC(=O)Nc1nc2nc(-c3ccccc3)cc(=O)n2[nH]1	?	26%	?	.	.	50µM*
